From PubChem BioAssay

Tests used:
[1] = target: Tumor necrosis factor receptor superfamily member 10B (Homo sapiens) (UniProt O14763); assay: viability loss of caspase-8 NB7 cells with TRAIL – with/without TRAIL, luminescence panel, confirmation (AID 651596); settings: NB7 neuroblastoma + caspase-8, TRAIL sensitization, NB7 Caspase-8, with TRAIL, mean of runs, at 10 µM, stronger effect = higher value
[2] = as above; settings: NB7 neuroblastoma + caspase-8, without TRAIL, NB7 Caspase-8, without TRAIL, mean of runs, at 10 µM

Tumor necrosis factor receptor superfamily member 10B (Homo sapiens), sequence (O14763 whole entry, looked up): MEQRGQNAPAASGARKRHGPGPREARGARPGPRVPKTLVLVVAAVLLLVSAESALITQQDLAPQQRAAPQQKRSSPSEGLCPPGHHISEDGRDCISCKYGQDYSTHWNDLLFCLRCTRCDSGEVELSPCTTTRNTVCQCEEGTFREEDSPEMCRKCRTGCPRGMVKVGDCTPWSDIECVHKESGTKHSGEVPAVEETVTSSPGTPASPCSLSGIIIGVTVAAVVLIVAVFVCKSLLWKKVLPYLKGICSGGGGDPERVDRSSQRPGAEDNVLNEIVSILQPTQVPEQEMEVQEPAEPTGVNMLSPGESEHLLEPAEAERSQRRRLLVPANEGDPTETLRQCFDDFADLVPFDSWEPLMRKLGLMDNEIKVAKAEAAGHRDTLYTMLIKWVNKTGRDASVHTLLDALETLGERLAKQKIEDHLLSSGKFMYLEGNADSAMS

In the case of COc1ccc(C(=O)O/N=C(\N)c2ccccc2Cl)cc1OC, the activity [1] is reported as 95.7% and the activity [2] is reported as 92.8%.

Compound Cc1cccc(N(Cc2ccccc2)C(=O)CCl)c1 has an activity [1] of 99% and an activity [2] of 99.1%.

CC(C)(C)c1ccc(O)c(/C=N\O)c1 showed an activity [1] of 60.4% and an activity [2] of 72.9%.

O=C1Nc2cc(C(=O)NCCN3CCCCCC3)ccc2S/C1=C/c1ccccc1F gave an activity [1] of 82.5% and an activity [2] of 96%.

Work on Nc1nc(CCl)nc(N(c2ccccc2)c2ccccc2)n1 yielded an activity [1] of 99.3% and an activity [2] of 98.7%.

Work on OCC1OC(n2cnc3c(NCc4ccco4)ncnc32)C(O)C1O (configuration not stated) yielded an activity [1] of 46.1% and an activity [2] of 54.3%.

COc1ccc(OC)c2sc(N(CCN(C)C)C(=O)/C=C/c3cccs3)nc12 showed an activity [1] of 95.2% and an activity [2] of 98.8%.

With O=C(Nc1ccc(N2CCCC2)c(Cl)c1)c1ccco1 the activity [1] was 43.3% and the activity [2] was 27%.

Work on c1ccn2cc(-c3ccc4c(c3)OCCO4)nc2c1 yielded an activity [1] of 89% and an activity [2] of 86%.

With C/C(=N\NC(=O)c1ccccc1O)c1cccs1 the activity [1] was 68.1% and the activity [2] was 58.9%.

In the case of COc1ccc(-c2sc3ccccc3c2-c2ccc(OCCN(C)C)cc2)cc1, the activity [1] is reported as 52.4% and the activity [2] is reported as 73.6%.

COc1ccc(NC(=O)c2cccc(N3C(=O)c4ccc(C(=O)Nc5ccc(OC)c(O)c5)cc4C3=O)c2)cc1O showed an activity [1] of 71.7% and an activity [2] of 85.6%.

For CCCC(=O)N1CCN(c2ccc(NC(=O)c3cc4ccccc4o3)cc2Cl)CC1, the activity [1] was 83% and the activity [2] was 58.6%.

O=C(Nc1ccc2c(c1)CCC2)c1ccc(F)cc1 showed an activity [1] of 49.5% and an activity [2] of 44.1%.

In the case of Cc1ccsc1/C=C/c1ccc2ccccc2n1, the activity [1] is reported as 42.2% and the activity [2] is reported as 30.9%.

O=C(N/N=C/c1cc(Br)cs1)c1ccc2c(c1)OCCO2 showed an activity [1] of 78.8% and an activity [2] of 77.9%.

Compound COc1ccc(-c2cc3ccc(F)cc3cn2)cc1 has an activity [1] of 66.5% and an activity [2] of 58.9%.

CNS(=O)(=O)c1cccc(C(=O)OCC(=O)c2cc(C)n(CC3CCCO3)c2C)c1 (configuration not stated) gave an activity [1] of 77.7% and an activity [2] of 67%.

For CC(C)N1CCc2c(sc(NC(=O)c3ccc([N+](=O)[O-])o3)c2C(N)=O)C1, the activity [1] was -2.23% and the activity [2] was 93.5%.

Compound Cn1cccc1/C=C1\CCc2ccccc2C1=O has an activity [1] of 63.4% and an activity [2] of 51.8%.

With Cc1ccc(C(=O)OCn2ncc(Cl)c(Cl)c2=O)cc1 the activity [1] was 100% and the activity [2] was 100%.

For Cc1ccc2nc(NC(=O)c3cccs3)sc2c1, the activity [1] was 72.1% and the activity [2] was 71.2%.

In the case of O=Cc1s/c(=N\S(=O)(=O)c2ccccc2)n(CCCCl)c1Cl, the activity [1] is reported as 94.2% and the activity [2] is reported as 88.6%.

In the case of c1csc(-c2ccc(N3CCOCC3)nn2)c1, the activity [1] is reported as 69.5% and the activity [2] is reported as 69.4%.

Cc1cc(Br)c(OCc2ccc(C(=O)N/N=C/c3ccc[nH]3)cc2)c(Br)c1 gave an activity [1] of 72.8% and an activity [2] of 86.5%.

For CC(=O)Oc1ccc(/C=C/c2nc3ccccc3c(=O)o2)cc1, the activity [1] was 80.2% and the activity [2] was 75.2%.
